Assay results as given in PubChem BioAssay.
Activity calls are given as the source filed them.

What was measured:
[1] = binders of probe aFSTL3 on microarray, primary screen, stem cell growth factor project, biochemical, small-molecule microarray, fluorescence 635/667 (AID 1064); conditions: higher = more signal;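 further: measures binding of the biotinylated anti-FSTL3 antibody to printed compounds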
[2] = binders from COS7 lysate, DM2A8 probe, primary screen, torsin A project, cell lysate, small-molecule microarray, fluorescence 635/667 (AID 1065); conditions: higher = more signal, COS7 lysate expressing mutant human TOR1A
[3] = binders of probe aFGF2 on microarray, primary screen, stem cell growth factor project, biochemical, small-molecule microarray, fluorescence 635/667 (AID 1067); conditions: higher = more signal;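 further: measures binding of biotinylated aFGF2 protein to printed compounds on slides; z-score merges feature fluorescence and signal-to-noise across triplicate slides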
[4] = binders of probe aFGF10 on microarray, primary screen, stem cell growth factor project, biochemical, small-molecule microarray, fluorescence 635/667 (AID 1071); conditions: higher = more signal;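 further: score merges 667 nm spot intensity and signal to noise from triplicate slides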
[5] = target: Neurogenic locus notch homolog protein 2 (Homo sapiens) (UniProt Q04721); test: Notch2 binders on small-molecule microarrays, primary screen, biochemical, small-molecule microarray, 635 nm fluorescence, stem cell growth factors (AID 1073); conditions: Notch2 binding, higher = more signal
[6] = target: Pro-neuregulin-1, membrane-bound isoform (Homo sapiens) (UniProt Q02297); test: NRG1 binders on small-molecule microarrays, primary screen, psychiatric disease protein project, biochemical, small-molecule microarray, fluorescence 635/667 (AID 1075); conditions: NRG1 binding, 635 nm fluorescence, higher = more signal;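 further: score combines 667 nm spot fluorescence with signal to noise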
[7] = test system: Neuregulin-1 EGF-like domain; test: binders of neuregulin-1 EGF-like domain, primary screen, biochemical, small-molecule microarray, 635 nm fluorescence (AID 1081); conditions: small-molecule microarray binding, higher = more signal;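 further: binding of the protein to compounds printed on small-molecule microarray slides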
[8] = FRG1 promoter luciferase signal modulators, primary screen, FRG1 inhibition for FSHD, cell-based, C2C12 myotubes, firefly/Renilla luciferase, luminescence (AID 1084); conditions: higher = more signal, called active from +8 up or from −8 down
[9] = binders of probe aFST on microarray, primary screen, stem cell growth factor project, biochemical, small-molecule microarray, fluorescence 635/667 (AID 1086); conditions: higher = more signal;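 further: score merges 667 nm fluorescence with signal-to-noise of each printed compound spot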
[10] = binders of probe aHhip on microarray, primary screen, stem cell growth factor project, biochemical, small-molecule microarray, fluorescence 635/667 (AID 1087); conditions: higher = more signal;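 further: score merges spot fluorescence at 667nm with spot signal to noise ratio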

Chain of Pro-neuregulin-1, membrane-bound isoform (Homo sapiens) (Q02297 whole entry, looked up, the tested form may be a part, canonical isoform): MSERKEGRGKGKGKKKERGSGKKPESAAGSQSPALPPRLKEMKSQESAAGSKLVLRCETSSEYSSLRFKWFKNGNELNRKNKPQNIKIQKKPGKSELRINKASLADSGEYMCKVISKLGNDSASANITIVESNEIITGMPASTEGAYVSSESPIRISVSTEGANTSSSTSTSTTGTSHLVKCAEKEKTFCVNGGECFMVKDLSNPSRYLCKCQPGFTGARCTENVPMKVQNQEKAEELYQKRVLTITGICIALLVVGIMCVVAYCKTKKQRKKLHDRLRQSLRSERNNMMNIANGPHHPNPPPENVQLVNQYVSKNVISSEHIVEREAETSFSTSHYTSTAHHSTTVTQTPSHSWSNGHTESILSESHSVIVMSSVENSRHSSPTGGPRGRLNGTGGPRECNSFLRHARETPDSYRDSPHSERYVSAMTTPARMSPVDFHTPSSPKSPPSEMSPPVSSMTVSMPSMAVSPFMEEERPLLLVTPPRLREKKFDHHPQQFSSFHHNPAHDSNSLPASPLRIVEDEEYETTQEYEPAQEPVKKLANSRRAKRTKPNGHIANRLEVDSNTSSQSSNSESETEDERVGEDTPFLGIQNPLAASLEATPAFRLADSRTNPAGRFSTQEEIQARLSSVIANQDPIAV
Chain of Neurogenic locus notch homolog protein 2 (Homo sapiens) (Q04721 whole entry, looked up, canonical isoform): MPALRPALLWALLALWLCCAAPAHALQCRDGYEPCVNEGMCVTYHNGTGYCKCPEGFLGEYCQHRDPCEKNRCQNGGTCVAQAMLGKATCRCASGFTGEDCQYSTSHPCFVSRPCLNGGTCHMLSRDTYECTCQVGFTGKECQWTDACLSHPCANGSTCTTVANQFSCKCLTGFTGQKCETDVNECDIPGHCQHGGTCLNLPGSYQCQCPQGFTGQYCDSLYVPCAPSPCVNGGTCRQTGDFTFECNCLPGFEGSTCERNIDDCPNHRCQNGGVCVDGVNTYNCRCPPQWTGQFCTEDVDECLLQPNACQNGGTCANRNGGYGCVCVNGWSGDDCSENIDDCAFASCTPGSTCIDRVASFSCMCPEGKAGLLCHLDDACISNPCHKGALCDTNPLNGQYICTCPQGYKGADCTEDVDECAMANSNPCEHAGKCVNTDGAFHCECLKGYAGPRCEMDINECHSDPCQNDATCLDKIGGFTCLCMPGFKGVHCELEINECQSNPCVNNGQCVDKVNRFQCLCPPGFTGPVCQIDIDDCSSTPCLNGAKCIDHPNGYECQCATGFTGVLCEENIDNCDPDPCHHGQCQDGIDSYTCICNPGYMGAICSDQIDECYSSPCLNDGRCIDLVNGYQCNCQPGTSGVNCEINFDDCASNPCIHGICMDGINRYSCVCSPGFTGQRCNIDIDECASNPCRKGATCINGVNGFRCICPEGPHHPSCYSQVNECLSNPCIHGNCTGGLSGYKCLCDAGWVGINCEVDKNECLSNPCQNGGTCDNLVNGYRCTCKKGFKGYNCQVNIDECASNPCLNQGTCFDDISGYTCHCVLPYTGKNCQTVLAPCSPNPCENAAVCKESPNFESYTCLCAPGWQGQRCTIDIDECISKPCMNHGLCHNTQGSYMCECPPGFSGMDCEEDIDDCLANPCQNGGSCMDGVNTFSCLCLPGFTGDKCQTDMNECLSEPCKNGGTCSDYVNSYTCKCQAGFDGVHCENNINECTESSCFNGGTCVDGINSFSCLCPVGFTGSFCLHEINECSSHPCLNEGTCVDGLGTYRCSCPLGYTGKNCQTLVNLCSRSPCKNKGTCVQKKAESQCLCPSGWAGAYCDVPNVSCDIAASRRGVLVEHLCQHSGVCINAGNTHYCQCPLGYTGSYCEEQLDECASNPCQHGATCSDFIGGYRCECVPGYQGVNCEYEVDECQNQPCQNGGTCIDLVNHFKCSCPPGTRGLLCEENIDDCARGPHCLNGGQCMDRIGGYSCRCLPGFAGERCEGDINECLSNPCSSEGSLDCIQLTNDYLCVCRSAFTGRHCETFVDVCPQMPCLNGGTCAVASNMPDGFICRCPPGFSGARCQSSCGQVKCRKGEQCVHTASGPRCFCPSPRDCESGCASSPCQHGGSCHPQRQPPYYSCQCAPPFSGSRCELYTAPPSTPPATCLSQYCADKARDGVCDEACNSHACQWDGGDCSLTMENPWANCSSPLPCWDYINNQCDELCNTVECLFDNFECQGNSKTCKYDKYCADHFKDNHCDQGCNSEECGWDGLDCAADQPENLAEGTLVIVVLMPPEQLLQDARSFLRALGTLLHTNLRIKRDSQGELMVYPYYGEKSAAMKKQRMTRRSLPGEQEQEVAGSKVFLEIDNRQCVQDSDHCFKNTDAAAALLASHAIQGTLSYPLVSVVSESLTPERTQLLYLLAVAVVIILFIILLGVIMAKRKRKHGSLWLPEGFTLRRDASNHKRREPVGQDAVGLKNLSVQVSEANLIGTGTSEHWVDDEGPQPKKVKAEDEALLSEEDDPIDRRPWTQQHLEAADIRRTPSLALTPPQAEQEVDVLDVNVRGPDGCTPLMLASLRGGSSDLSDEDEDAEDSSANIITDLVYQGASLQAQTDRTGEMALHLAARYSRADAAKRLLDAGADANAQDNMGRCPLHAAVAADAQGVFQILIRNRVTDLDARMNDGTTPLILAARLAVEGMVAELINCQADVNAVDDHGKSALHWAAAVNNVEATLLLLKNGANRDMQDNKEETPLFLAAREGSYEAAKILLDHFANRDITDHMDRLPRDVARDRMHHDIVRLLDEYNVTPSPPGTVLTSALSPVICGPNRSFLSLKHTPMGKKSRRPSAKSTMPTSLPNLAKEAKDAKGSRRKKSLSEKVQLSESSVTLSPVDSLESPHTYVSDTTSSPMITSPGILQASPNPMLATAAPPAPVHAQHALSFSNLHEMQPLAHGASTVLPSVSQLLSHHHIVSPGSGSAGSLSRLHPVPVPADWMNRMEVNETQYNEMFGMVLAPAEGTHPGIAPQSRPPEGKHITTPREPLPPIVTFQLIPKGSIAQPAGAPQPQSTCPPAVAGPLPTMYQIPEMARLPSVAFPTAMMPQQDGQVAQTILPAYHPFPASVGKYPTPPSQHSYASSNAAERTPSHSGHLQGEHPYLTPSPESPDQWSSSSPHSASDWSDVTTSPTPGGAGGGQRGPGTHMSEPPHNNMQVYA

Compound	composite z-score [1]	composite z-score [2]	composite z-score [3]	composite z-score [4]	composite z-score [5]	composite z-score [6]	composite z-score [7]	z-score [8]	composite z-score [9]	composite z-score [10]
Cc1ccc(S(=O)(=O)n2c3ccccc3c3nnc(C(=O)c4ccccc4)nc32)cc1	-0.474	0.338	-0.0603	0.316	0.197	-0.457	0.355	49.6 (active)	0.141	-0.137
CC(C)(C)N1C(=O)[C@H]2[C@H]3[C@H](O)[C@H](O)CC(=O)[C@H]3CC[C@H]2C1=O	-0.635	1.21	-0.107	0.295	0.967	0.354	0.725	-0.0954 (inactive)	0.115	-0.134
CCc1cc2c(nc1CC)CCN(CCC(C)=NO[C@@H](C)c1cn([C@H](CO)Cc3ccccc3)nn1)C2	-0.0739	0.39	-0.123	0.112	-0.0274	0.373	-0.0269	0.704 (inactive)	0.283	0.115
C=CC[C@@H]1C=C[C@H](ON=C(C)CCC(=O)OC[C@H]2O[C@H](C#Cc3ccccc3)C=C[C@@H]2Oc2ccc(C)cc2)[C@@H](CO)O1	-0.566	0.692	0.0624	0.782	1.12	0.661	0.984	-0.349 (inactive)	0.203	0.0373
COc1ccc(O[C@H]2C=C[C@@H](c3ccccc3)O[C@@H]2CON=C(C)CCC(=O)OC[C@H]2O[C@H](c3ccccc3)C=C[C@@H]2Oc2ccc(OC)cc2)cc1	0.0321	-0.543	-0.141	0.0207	-1.5	-0.496	-1.1	0.634 (inactive)	-0.677	-0.0994
O=C(NN=C1C[C@@H](O)[C@@H](O)[C@@H]2[C@@H]3C(=O)N(C[C@@H]4CCCO4)C(=O)[C@@H]3CC[C@@H]12)OCc1ccccc1	-0.51	2.32	-0.173	-0.522	-0.122	-0.802	0.631	-0.891 (inactive)	-0.0104	-0.0994
O=C1[C@H]2[C@H]3[C@H](O)[C@H](O)CC(=NOCc4ccccc4)[C@@H]3CC[C@H]2C(=O)N1Cc1ccc2c(c1)OCO2	-0.138	-0.247	-0.0583	0.321	0.376	0.299	-0.0604	1.1 (inactive)	0.357	0.0922
C#CCCCON=C1C[C@@H](O)[C@@H](O)[C@@H]2[C@@H]3C(=O)N(CCC(=O)OCC)C(=O)[C@@H]3CC[C@H]12	-0.467	0.294	-0.0502	0.481	0.872	0.64	0.685	-1.41 (inactive)	0.593	-0.0994
CO[C@@H]1COC(=O)[C@H](CCSC)NC(=O)CC=C[C@@H](C)COC(=O)CCC[C@H]1C	-0.994	2.94	-0.167	0.114	-0.559	-1.28	1.15	0.0651 (inactive)	1.41	-0.161
CCOC(=O)[C@H](CC(C)C)NC(=O)CCC1CC(OC(=O)NCc2cccc3ccccc23)CC2(CCCC(COC(=O)NCc3ccncc3)O2)O1 (stereo not given in full)	-0.678	0.298	-0.151	0.633	1.12	0.547	0.783	-0.689 (inactive)	0.407	-0.236
COC(=O)[C@H](C)NC(=O)CCC1CC(OC(=O)NCc2ccc3c(c2)OCO3)CC2(CCCC(COC(=O)NCc3cccc(C(F)(F)F)c3)O2)O1 (stereo not given in full)	-0.0199	0.325	-0.1	0.688	0.679	0.151	0.795	-0.15 (inactive)	0.307	1.19
CCOC(=O)[C@H](Cc1ccccc1)NC(=O)CCC1CC(OC(=O)NCc2ccc3c(c2)OCO3)CC2(CCCC(COC(=O)NCCc3ccccc3OC)O2)O1 (stereo not given in full)	-0.259	0.058	-0.147	0.471	1.26	1.04	1.1	1.04 (inactive)	0.569	0.141
C[C@H](ON=C1[C@H]2CCn3c(=O)n(-c4ccccc4)c(=O)n3[C@H]2[C@H](O)[C@@H]2O[C@H]12)c1cn([C@H](CO)Cc2ccccc2)nn1	-0.317	0.386	-0.0189	0.347	0.862	-0.0139	0.764	0.68 (inactive)	0.138	1.13
CC(C)=CCCC(C)=CCON=C1C[C@@H](O)[C@@H](O)[C@@H]2[C@@H]3C(=O)N(c4ccc(F)cc4F)C(=O)[C@@H]3CC[C@H]12	-0.292	0.611	-0.174	0.03	1	1.06	0.849	-0.389 (inactive)	0.573	0.0976
CC(=O)OC[C@H]1O[C@@H](ON=C(C)CCN2CCCc3nc(C)c(C)cc32)[C@H](OC(C)=O)[C@@H](OC(C)=O)[C@@H]1OC(C)=O	-0.63	0.165	-0.127	0.76	1.41	0.394	1.07	0.935 (inactive)	0.139	-0.0618
COC(=O)[C@@H]1CC[C@H](C)[C@@H](c2ccc(C)cc2)N1C(=O)c1ccc(C=NO[C@H](C)c2cn([C@H](CO)Cc3ccccc3)nn2)cc1	-0.02	0.522	-0.0563	0.674	0.672	-0.0294	1.12	0.0599 (inactive)	0.517	0.837
CCCCC#C[C@@H]1C=C[C@H](OC(C)=O)[C@@H](COC(C)=O)O1	-0.515	0.37	-0.112	0.319	0.617	0.304	0.0329	-1.28 (inactive)	0.0643	-0.134

Compound	composite z-score [1]	composite z-score [2]	composite z-score [3]	composite z-score [4]	composite z-score [5]	composite z-score [6]	composite z-score [7]	z-score [8]	composite z-score [9]	composite z-score [10]
C#CCCCON=C1[C@H]2CCn3c(=O)n(C)c(=O)n3[C@H]2[C@H](O)[C@@H]2O[C@H]12	-0.454	0.588	0.0624	0.382	1.05	-0.0714	0.58	0.678 (inactive)	0.159	0.535
O=c1n(Cc2cc3c(cc2Cl)OCO3)c(=O)n2n1CC[C@@H]1C(=NOCc3ccccc3)[C@H]3O[C@H]3[C@@H](O)[C@@H]12	-0.381	0.188	-0.14	0.47	0.589	0.114	0.428	-0.611 (inactive)	0.764	-0.0645
CO[C@@H]1COC(=O)[C@H](CCSC)NC(=O)CC=C[C@@H](C)COC(=O)[C@H](C)NC(=O)CC=C[C@H]1C	-0.605	1.03	-0.129	0.347	0.115	-0.343	0.871	-0.0159 (inactive)	0.457	0.408
O=C1CCCC=C1C(CCc1ccccc1)OC(=O)c1ccc(Br)cc1 (stereo not given)	-0.351	0.0329	-0.0841	0.335	0.047	-0.532	-0.529	3.31 (inactive)	-0.205	-0.137
CCOC(=O)NN=C1C[C@@H](O)[C@@H](O)[C@@H]2[C@@H]3C(=O)N(c4cccc(Oc5ccccc5)c4)C(=O)[C@@H]3CC[C@@H]12	-0.216	1.21	-0.085	0.542	-0.202	0.823	0.81	-0.233 (inactive)	0.0218	-0.249
CCOC(=O)[C@H](Cc1ccccc1)NC(=O)CCC1CC(OC(=O)NCc2ccc3c(c2)OCO3)CC2(CCCC(COC(=O)NCCC(C)C)O2)O1 (stereo not given in full)	-0.545	0.107	-0.0193	0.755	0.523	1.41	1.06	0.548 (inactive)	0.169	0.268
COc1ccc(COC(=O)NN=C2C[C@@H](O)[C@@H](O)[C@@H]3[C@@H]4C(=O)N(C5CCCCC5)C(=O)[C@@H]4CC[C@H]23)cc1	1.21	0.588	-0.0784	-0.396	-0.961	-0.255	-0.194	0.248 (inactive)	0.524	-0.409
COC(=O)[C@H](C)NC(=O)CCC1CC(OC(=O)NCCc2ccc(F)cc2)CC2(CCCC(COC(=O)NCc3cccc(C(F)(F)F)c3)O2)O1 (stereo not given in full)	-0.632	0.041	-0.0265	0.624	1.36	0.0829	0.729	0.286 (inactive)	0.829	-0.0645
CC(CCN1CCCc2nc(C)c(C)cc21)=NOC(C)CN1CCCCc2nc(C)c(C)cc21 (stereo not given)	-0.213	0.854	0.0766	0.644	1.51	0.303	1.13	1.21 (inactive)	1.09	0.815
CC(=O)OC[C@H]1O[C@H](CCON=C2[C@H]3CCn4c(=O)n(-c5ccccc5)c(=O)n4[C@H]3[C@H](O)[C@@H]3O[C@H]23)C=C[C@@H]1OC(C)=O	-0.47	0.141	-0.0218	0.448	0.57	-0.147	0.18	-0.513 (inactive)	0.476	0.163
O=C1[C@H]2[C@H]3[C@H](O)[C@H](O)CC(=NOCc4ccccc4)[C@@H]3CC[C@H]2C(=O)N1c1ccc(F)cc1F	1.17	-0.0135	-0.197	0.423	0.104	-0.0591	-0.646	-0.738 (inactive)	0.0704	-0.236
O=C1C[C@@H](O)[C@@H](O)[C@@H]2[C@@H]3C(=O)N(Cc4ccccc4)C(=O)[C@@H]3CC[C@@H]12	-0.281	0.311	-0.0573	0.286	0.474	0.205	0.771	0.554 (inactive)	-0.0427	-0.204
COC(=O)CC=C[C@@H](C)[C@@H](C=NO[C@@H](C)c1cn([C@H](CO)Cc2ccccc2)nn1)OC	-0.446	1.68	-0.119	-0.0052	0.0576	-0.0718	-0.265	-0.839 (inactive)	0.0066	-0.34
CO[C@@H]1COC(=O)[C@@H](C)NC(=O)CC=C[C@@H](C)[C@H](NS(=O)(=O)c2ccc(C)cc2)COC(=O)[C@H](C)NC(=O)CC=C[C@H]1C	-0.505	0.441	-0.119	0.189	-0.167	-0.523	0.388	0.0404 (inactive)	-0.0334	0.168
CCc1cc2c(nc1CC)CCN(CCC(C)=NO[C@H](C)c1cn([C@@H]3COC[C@H]3O)nn1)C2	-0.141	-0.0699	-0.0015	0.0444	0.199	-0.174	-0.365	-0.0345 (inactive)	0.224	-0.0994
CO[C@H]1COC(=O)CC=C[C@H](C)COC(=O)[C@@H](C)NC(=O)CC=C[C@@H]1C	-0.512	1.94	-0.0996	0.231	-0.0457	-0.79	0.219	0.464 (inactive)	-0.214	0.0794
